This assay is described as follows: NCI Yeast Anticancer Drug Screen. Data for the bub3 strain (AID 167). The following applies: S. cerevisiae bub3 mutant strain, active compounds read high. As for the experimental part:
Growth inhibition of yeast strains with defined genetic alterations is measured as a screen for potential anti-cancer activity. Selected strains with alterations in DNA damage repair or cell cycle control were exposed to compounds and growth inhibition was measured relative to vehicle treated controls. The strain used in this assay is bub3

[1] abbreviates: at 5.0 µM (retest, dose inferred, filed as 0.5).
[2] abbreviates: at 50.0 µM (retest, dose inferred, filed as 5.0).

Compounds without any hit were thinned out: in the full panel of roughly 79,000, 15% have a hit. Unmarked numbers belong to inactive results. Activity calls are given as the source filed them. No stated cut-off is given here; in the data, active means growth inhibition above about 70%; inactive means the rest.

On to `O=C1C=CC(=O)N1c1ccc(N2C(=O)C=CC2=O)cc1`, for which the growth inhibition runs as follows: (at 1.2 µM) 48%; (at 3.7 µM) 96% (active); under setting [1], 19%; (at 11.0 µM) 100% (active); (at 33.0 µM) 100% (active); under setting [2], 99% (active). Also, the growth inhibition was 92.8% (active) (at 50.0 µM) and 99% (active) (at 100.0 µM).

Take `Nc1ccc2c(c1)sc1ccccc12`: the growth inhibition was -6% (at 1.2 µM); -4% (at 3.7 µM); -59% under setting [1]; 3% (at 11.0 µM); 18% (at 33.0 µM); 40% under setting [2]. The growth inhibition runs as follows: (at 50.0 µM) 92.5% (active); (at 100.0 µM) 99% (active).

As to `COc1ccc2c(c1)[nH]c1c(/C=C/c3ccccc3)nccc12`, the growth inhibition by setting is: (at 1.2 µM) 12%; (at 3.7 µM) 19%; under setting [1], -24%; (at 11.0 µM) 27%; (at 33.0 µM) 48%; under setting [2], 82% (active). Moreover, the growth inhibition (at 50.0 µM) was 87.8% (active) and the growth inhibition (at 100.0 µM) was 98% (active).

On to `CCc1nc(N)nc(N)c1-c1ccc(NCCCCCCN)c([N+](=O)[O-])c1`, for which the growth inhibition was -7% (at 1.2 µM); -4% (at 3.7 µM); 11% under setting [1]; 9% (at 11.0 µM); 17% (at 33.0 µM); -16% under setting [2]. Besides, the growth inhibition reads like this: (at 50.0 µM) 93.5% (active); (at 100.0 µM) -2%.

For the compound `CN(CC(=O)O)c1ccc(/C=C/c2ccnc3ccccc23)cc1`, the growth inhibition by setting is: (at 1.2 µM) -3%; (at 3.7 µM) -4%; under setting [1], 6%; (at 11.0 µM) -5%; (at 33.0 µM) -8%; under setting [2], 20%. Further, the growth inhibition is, setting by setting: (at 50.0 µM) 51.9%; (at 100.0 µM) 12%.

Values taken from PubChem BioAssay (NCI).
